Measurements published in the supplement of paper PMC10681739.

target: T1, ETS1 (UniProt P14921); experiment: ETS1 binding intensity (PBM fluorescence) in presence of RUNX1, normalised to ETS1-only experiment (arbitrary fluorescence units); higher = stronger binding; conditions: ETS1 concentration 1 nM; RUNX1 concentration 25 nM
T1 sequence: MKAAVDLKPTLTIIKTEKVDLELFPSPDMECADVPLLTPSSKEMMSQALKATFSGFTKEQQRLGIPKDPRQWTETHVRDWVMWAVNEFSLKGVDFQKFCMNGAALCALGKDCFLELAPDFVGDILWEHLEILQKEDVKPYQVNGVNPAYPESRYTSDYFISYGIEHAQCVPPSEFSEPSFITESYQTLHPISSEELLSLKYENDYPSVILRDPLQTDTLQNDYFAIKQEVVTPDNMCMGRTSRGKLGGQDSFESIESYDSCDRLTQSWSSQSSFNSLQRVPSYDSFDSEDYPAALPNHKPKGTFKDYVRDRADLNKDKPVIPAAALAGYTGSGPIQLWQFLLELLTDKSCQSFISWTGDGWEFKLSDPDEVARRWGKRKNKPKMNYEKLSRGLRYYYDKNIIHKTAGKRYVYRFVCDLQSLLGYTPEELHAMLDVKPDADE

Q: CCTCTGAGGCAGGAAGCTGCGGTGAAGTCTGAAGTT was tested. Which ETS1 binding intensity did it give?
A: 11800

Q: TGAGCCCTACTTCCGGTGGTGCTGTGGTCTGCCCCT was tested. Which ETS1 binding intensity did it give?
A: 13200

Q: For ACGACGTCCCGGAAGTGCTGCGGCAATGTTGCTCTT, which ETS1 binding intensity is on record?
A: 6620

Q: With GGGCAGGAAGGAAGAGGGCTCCTCCCCACAAGCTCT as the sequence, how does the ETS1 binding intensity read?
A: 492

Q: ACATGGTCTCGCTTCCTGTTTACACCACAGAAAGCT was tested. Which ETS1 binding intensity did it give?
A: 4140

Q: Which ETS1 binding intensity does the source give for GGGCTCCCAGAAGGATGTGGTTTCTGAGTACGTTGG here?
A: 3520

Q: GAGAGGAGGATGTTGTCAGATACCCACAAATGAGAA was tested. Which ETS1 binding intensity did it give?
A: 621

Q: With AATCCAACACTTCCTCCTCCACCGCAGAAAGGCAAC as the sequence, how does the ETS1 binding intensity read?
A: 966

Q: For AGCCAACAGGAAGCTGCAGAGACTAAACCACAGCAA, which ETS1 binding intensity is on record?
A: 4930

Q: CCCGCTACACAAGGCGGATGTGGTACCCTCACTTGT was tested. Which ETS1 binding intensity did it give?
A: 6380

Q: With CCTCCCACCTTGGCAGGAAGCGGTTTATCAGATTAA as the sequence, how does the ETS1 binding intensity read?
A: 7770

Q: TTAACCAGACATTTCCTGTGGTCTAAGGTGACCCCA was tested. Which ETS1 binding intensity did it give?
A: 1090

Q: Which ETS1 binding intensity does the source give for GCGGGGACCCGGATGTGTGTGGTGGCGGCGGCCGAA here?
A: 3350

Q: Which ETS1 binding intensity does the source give for TATGTGTTTTAGGCAGGATGTGGGTTTTAGTCTTTC here?
A: 36400

Q: Which ETS1 binding intensity does the source give for TGTTGTAGGGGAAGTGGTGTGTGGTATTCCTGGGGA here?
A: 1690

Q: GCACTTCCGGAGCCGGGCGTCTACAGACCGCGGCCA was tested. Which ETS1 binding intensity did it give?
A: 1050

Q: Which ETS1 binding intensity does the source give for AGCTCAATTTCCTGGCGTGTAACATGGCCACAAGGG here?
A: 595

Q: With CTTAGCGGAAGAGGCGTGACCCAGGCGTACCGCAGG as the sequence, how does the ETS1 binding intensity read?
A: 1320

Q: GAGTCGCTTCCGCTCCCGCCCCGCTCTGTGGCGTAG was tested. Which ETS1 binding intensity did it give?
A: 1330

Q: With TTTTTAAGGTCAGGATGTGGGCACATCTAAGGGGCA as the sequence, how does the ETS1 binding intensity read?
A: 1730

Q: TATTCATGACATCCTGTCGGGCTTGTGGGCTGCGTA was tested. Which ETS1 binding intensity did it give?
A: 1590

Q: For CTGGTTTCATTTCCGGGTGCGGCTTCTGTCATAAAG, which ETS1 binding intensity is on record?
A: 2350

Q: With ACATTTCCTTTTGGTATTTAAAGTAACCACACAGAA as the sequence, how does the ETS1 binding intensity read?
A: 668

Q: How did the ETS1 binding intensity turn out when CCAGCTACACAGGATGCTGCGGTGGGCGGAATGCTC was run?
A: 9170

Q: For AGGGTGTGGAGGAAGTGGCTTACAACCACTTTGTCT, which ETS1 binding intensity is on record?
A: 1500

Q: AGCGCTTCCTGGCTCCGGCCCCGCCCCTGCGGTCGG was tested. Which ETS1 binding intensity did it give?
A: 1110

Q: With GCGGAGGCGGAAGTCGTGCTGCTGCTGACCACGGCT as the sequence, how does the ETS1 binding intensity read?
A: 3170

Q: For CCGGGCTGCGGAAGGCGGGAACTCTGCGGTTCGCGG, which ETS1 binding intensity is on record?
A: 2650

Q: How did the ETS1 binding intensity turn out when GAAATGAGAGAACGGAAACCACAAGTCAAGGGGCTT was run?
A: 2790

Q: How did the ETS1 binding intensity turn out when GCCCCCGGAAGCTGTCGCCCCGTGCGGTGTGTGCTG was run?
A: 2000

Q: With GAGGCCCAGGATGTGGCTGGAGGCCTGTGGTGGGAC as the sequence, how does the ETS1 binding intensity read?
A: 1130

Q: Which ETS1 binding intensity does the source give for GACCAATGTAAACAAGGATGTGGGTTCTCCGGGCAC here?
A: 2030

Q: For AGAGCGAGGAGGACTTCCTGCGGCAGGTCGGCGTGA, which ETS1 binding intensity is on record?
A: 622

Q: GCCATGGCCACTTCCTGCTTGTAACCACAGCCCAGA was tested. Which ETS1 binding intensity did it give?
A: 13200

Q: How did the ETS1 binding intensity turn out when AAGAGGAAGTCCCAAATTGCTTTTTAACCACCAACA was run?
A: 874

Q: Which ETS1 binding intensity does the source give for AACAAACCGGATGGGGTTGCCACCCGCAATCTTGTC here?
A: 5130

Q: CGGCATCTGACAGGATGTGGGCAGGGAGAGAGAGAC was tested. Which ETS1 binding intensity did it give?
A: 9220

Q: How did the ETS1 binding intensity turn out when GCGGGGCGCAGGAAGCGGGGCGAAACCACTGTTGGC was run?
A: 1550

Q: How did the ETS1 binding intensity turn out when CATACAGGATGCTGGGGTATGTAAAACAAACCACGG was run?
A: 678

Q: GTTTCATGTTAAGTAGGATGTGGTCAGTTAGCTTCG was tested. Which ETS1 binding intensity did it give?
A: 5410
